# ALOX12 inhib = blocks human 12-lipoxygenase activity; purified 12-hLO, xylenol orange hydroperoxide absorbance; P18054; Potency, µM (doses to about 57.1 µM), inactives show at the highest dose activity change, negative = inhibition, hits mostly inhibitors; AID 1452; actives 0.12% (n = 150,000); active = well fitted curve in the direction sought with a large enough effect; inconclusive = small, poorly fitted or top-dose-only effect, or another doubt; inactive = no such curve, though single readings can be large; an effect the other way counts as inactive or inconclusive; also: potency is read from the fitted curve at half-maximal effect; nearly all actives have a fitted effect of over 55% in size
# Target sequence (P18054 whole entry, looked up): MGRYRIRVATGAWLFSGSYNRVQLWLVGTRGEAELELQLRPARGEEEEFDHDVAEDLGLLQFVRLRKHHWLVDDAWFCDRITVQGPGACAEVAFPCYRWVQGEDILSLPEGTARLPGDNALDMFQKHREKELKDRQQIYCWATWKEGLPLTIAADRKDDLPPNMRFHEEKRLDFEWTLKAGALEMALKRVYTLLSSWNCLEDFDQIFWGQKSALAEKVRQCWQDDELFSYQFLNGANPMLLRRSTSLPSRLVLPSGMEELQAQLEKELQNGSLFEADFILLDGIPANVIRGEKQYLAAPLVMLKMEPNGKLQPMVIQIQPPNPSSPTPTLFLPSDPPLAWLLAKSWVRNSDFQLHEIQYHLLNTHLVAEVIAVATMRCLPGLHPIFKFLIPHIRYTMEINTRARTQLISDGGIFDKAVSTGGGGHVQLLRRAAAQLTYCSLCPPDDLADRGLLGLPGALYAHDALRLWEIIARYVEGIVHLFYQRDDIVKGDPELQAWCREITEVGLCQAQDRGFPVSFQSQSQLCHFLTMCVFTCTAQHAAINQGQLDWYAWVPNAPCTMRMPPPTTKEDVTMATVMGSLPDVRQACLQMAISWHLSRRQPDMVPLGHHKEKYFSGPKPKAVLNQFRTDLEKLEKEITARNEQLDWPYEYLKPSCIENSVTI
#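 Lipoxygenase turnover measured by absorbance at 573 and 405 nm after Fe-XO development. Human 12hLO 150 nM, arachidonate 40 uM, pH 7.0 Hepes buffer with detergent; 15 min compound preincubation, 30 min reaction.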
# PNC assembly inh = perinucleolar compartment assembly inhibition | PC3M PTB-GFP, PNC prevalence imaging, 16 h; stronger effect = lower value | AID 2417 | actives 3.1% (n = 140,000) | activity change (PNC), negative = inhibition, % at 10 µM;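 active = readout at or below -70, meaning at least 70% loss of cells showing the perinucleolar compartment, a nuclear body marking cancer cells; inconclusive = readout between -30 and a set limit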;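 also: plate controls were DMSO wells for no effect and camptothecin positive control wells for full effect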
#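 Read-out is percentage of cells bearing a perinucleolar compartment, from automated 20x imaging of fixed, Hoechst-stained PC3M PTB-GFP cells. Cells were seeded 4 h, then exposed 16 h to compound (23 nl of library stock) in duplicate plates.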
# IMPase cell inh = IMPase inhibition in cells; CHO-M1 cells, IP1 accumulation, HTRF TR-FRET ratio; inhibition (IP1 accumulation), % at 46.1 µM; 120,000 tested, under 10 active; AID 901; active = well fitted curve in the direction sought with a large enough effect in the signal ratio, not every such curve was filed as active; inconclusive = small, poorly fitted or top-dose-only effect, or a change in a side signal; inactive = no such curve, though single readings can be large or run the other way; the % refers to the signal ratio;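 also: cells stimulated with carbachol in lithium chloride buffer; plate controls were DMSO basal wells for no effect and reference inhibitor wells for full effect; higher means more IMPase inhibition seen as more IP1 and lower FRET ratio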
#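 CHO-M1 cells (CHO stably expressing M1 receptor), compound up to 46 uM final, stimulated with carbachol (50 uM as added) in buffer with 50mM LiCl, pH 7.4, 30 min at 37C. Cytosolic IP1 read by TR-FRET; AC50 from Hill fits.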
# ALDH1A1 block = inhibitors of human aldehyde dehydrogenase 1A1; actives 7.3% (n = 220,000); Purified ALDH1A1, NADH fluorescence, propionaldehyde substrate; P00352; AID 1030; Potency, µM (doses to about 75.3 µM), for inactives: at the highest dose activity, negative = inhibition, actives largely listed as inhibitors;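 also: potency is read from the fitted curve at half-maximal effect; plate controls were no enzyme wells and a reference inhibitor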
# HPGD inh = inhibitors of human 15-hydroxyprostaglandin dehydrogenase (HPGD). P15428. purified HPGD, NADH fluorescence kinetic, PGE2 substrate. Potency, µM, for inactives: at the highest dose activity change, negative = inhibition, actives largely listed as inhibitors. actives 4.3% (n = 150,000). AID 894; also: potency is read from the fitted curve at half-maximal effect
#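 20 nM HPGD preincubated 15 min at room temperature with compound in 50 mM Tris-HCl pH 8, 0.01% Tween 20. Started with 1 mM NAD+ and 30 uM prostaglandin E2; NADH fluorescence (360/450 nm) read 5 times over 30-s intervals, last minus first.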
# IMPase Li inh = cell-permeable IMPase inhibitors with lithium potentiation. CHO-M1 cells, IP1 TR-FRET (IP-One), carbachol + lithium. Potency, µM (top dose mostly 59.4 µM), without a hit: at the top dose activity, negative = IMPase inhibition, most hits filed as inhibitors. actives 0.35% (n = 210,000); active = well fitted curve in the direction sought with a large enough effect; inconclusive = small, poorly fitted or top-dose-only effect, or another doubt; inactive = no such curve, though single readings can be large; an effect the other way counts as inactive or inconclusive;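 also: IP1 builds up when IMPase is blocked and the TR-FRET signal falls; potency is read from the fitted curve at half-maximal effect; plate controls were basal vehicle for no effect and high inhibitor control for full effect; nearly all actives have a fitted effect of over 50% in size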
#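 Steps: plate 2000 CHO-M1 cells per well and culture 16–30 h; add compound and lithium; incubate 30 min, 37C; add d2-IP1 tracer and Eu cryptate anti-IP1 antibody in lysis buffer; read after 10 min at room temperature.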
# Active calls of the source: *; ? = inconclusive; · = no result given; [ ] = dose if it differs, or a comment. Hits are enriched below; roughly 11% of the tested compounds scored in any of these assays. Unless noted, calls follow the shape of the dose curve; as a rule, active = well fitted inhibition curve with a large enough effect (not every such curve was filed as active); inconclusive = small, poorly fitted or top-dose-only effect, or another doubt; inactive = no such curve, though single readings can be large or run the other way. Unless noted, % is scaled to controls: 0 for no effect and ±100 for the full control effect.
SMILES,ALOX12 inhib,PNC assembly inh,IMPase cell inh,ALDH1A1 block,HPGD inh,IMPase Li inh
COc1ccc(C(=O)N2CCC3(CCN(Cc4ccncc4)CC3)CC2)cc1,-1%,·,·,-3%,-4%,2%
O=C(N/N=C/c1ccccc1O)c1cc(-c2ccccc2)n[nH]1,0%,·,·,9%,-17%,·
CC1OCC23CC[C@@]4(C)CCC(C)(C)C[C@H]4[C@]2(C)CCC12C3CC[C@@]1(C)C2C(=O)CC(=O)[C@@H]1C (some centres not stated),·,·,·,9%,-1%,1%
COc1ccc(C(=O)/C=C/c2ccc(N3CCCCC3)c([N+](=O)[O-])c2)cc1,-2%,-27,0,4.5µM*,-15%,12%
CCC(C)NC(=O)COC(=O)c1csc2c1CCCC2 (configuration not stated),1%,7,6,-13%,25µM*,-5%
COC(=O)CCC(=O)OC1(C)C(=O)C=C2C=C(C3CC3)OC=C2C1=O (configuration not stated),-2%,·,·,-4%,-5%,9%
O=S(=O)(NC1CCCC1)c1ccc(Br)s1,-4%,24,-2,5%,25µM*,4%[38.3 µM]
O=C(O)c1ccc(NCc2ccncc2)cc1,2%,9,-2,-10%,-10%,13%[38.3 µM]
Cc1ccc(-n2c(N)c(C(N)=O)sc2=S)c(C)c1,-19%,-14,5,7%,·,·
COc1cc(C(=S)N2CCCC2)cc(OC)c1O,2%,?,-9,-99%,20µM*,32%[38.3 µM]
COc1cccc2cc(C(=O)NCCC3=CCCCC3)c(=O)oc12,·,·,·,10µM*,·,-2%
COc1cc(C2CC(=O)Oc3cc(C)c(Cl)cc32)cc(OC)c1OC (configuration not stated),-1%[0.00818 µM],·,·,4%,-7%,15%
COc1ccc(NC(=O)CSc2nnc(CNC(=O)COc3ccc(Cl)cc3)o2)c(OC)c1,-7%,-23,2,2%,4%,7%[38.3 µM]
COc1ccc(B(O)O)cc1,4%,·,·,4%,-12%,-6%
COc1ccc(CCC(=O)Nc2cccc(S(=O)(=O)N(C)C)c2)cc1OC,1%,37,·,-9%,-8%,-9%
COC(=O)c1ccc(CSc2n[nH]c(=S)s2)o1,-2%,?,3,3.5µM*,?,7%[38.3 µM]
COc1ccc(-n2c(N)c(C(=O)NCC3CCCO3)sc2=S)cc1 (configuration not stated),-1%,48,-4,?,16µM*,28%[38.3 µM]
Cc1cc(OCCCC(=O)N2CCCCC2)cc(C)c1Cl,-3%,?,12,?,7.9µM*,59%[38.3 µM]
COC(=O)c1c(NC(=O)C2SC(=NC3CCCCC3)C(C(N)=O)=C2N)sc2c1CCCC2 (configuration not stated),-3%,?,1,0%,-19%,12%
C/C(=N\NC(=O)CSc1nc2ccccc2s1)c1ccco1,-3%,?,·,2.8µM*,-26%,25%
O=C(NC(=S)Nc1ccccc1N1CCCC1)c1cccc(F)c1,·,·,·,8.9µM*,·,-8%
Cc1ccc(/C=C/C(=O)N2CC(=O)Nc3ccccc32)o1,·,·,·,20µM*,·,0%
Oc1ccccc1-c1cc(-c2ccccc2Cl)[nH]n1,?,-23,8,-8%,14µM*,-3%[38.3 µM]
O=C(NCCN1CCN(c2ccccc2)CC1)Nc1ccccc1Br,·,·,2,·,·,·
COc1ccc(-c2cc(=O)c3cc(OC)ccc3o2)cc1,6%,·,·,?,?,?
SMILES,ALOX12 inhib,PNC assembly inh,IMPase cell inh,ALDH1A1 block,HPGD inh,IMPase Li inh
COc1ccccc1-n1c(SCC(=O)Nc2ccc(F)cc2)nc2c(c1=O)SCC2,-3%,25,14,11µM*,-16%,0%
COC(=O)c1ccc(NC(=O)CN2CCCC2)cc1,-3%,11,10,2%,-11%,14%[38.3 µM]
COC(=O)c1c(NC(=O)COC(=O)Cn2cnc3ccccc32)sc(C)c1C,-5%,2,11,25µM*,-19%,-20%[38.3 µM]
O=C(C/C=N/OCc1ccc(F)cc1Cl)c1cnc(-c2ccccc2)s1,3%,-21,-6,-7%,-10%,-15%[38.3 µM]
COc1ccc(C(OCCN2CCC[C@@H](C(=O)O)C2)(c2ccc(OC)cc2)c2ccc(OC)cc2)cc1,-1%,·,-1,4%,-1%,5%
CCOC(=O)c1c(C)oc2c1c1c(c3ccccc32)OCN(Cc2cccnc2)C1,?,20,7,0.2µM*,-25%,56%[38.3 µM]
S=C1NCCc2ccccc2C1c1ccccc1 (configuration not stated),28µM*,0,?,-7%,40µM*,-7%
CCc1nc(SCC(=O)O)c(C#N)c2c1CCCC2,·,·,·,?,·,1%
CCc1c(C)sc2nc3c(C(=O)N4CCOCC4)cc(C(=O)c4cc(F)ccc4O)cn3c(=O)c12,·,·,·,?,·,10%
O=C(NCc1cccs1)c1ccc(N2CCCC2=O)cc1,3%,-20,-3,2%,20µM*,18%[38.3 µM]
COc1ccccc1-n1c(SCc2cc(=O)oc3cc(O)ccc23)nc2ccccc2c1=O,-5%,-7,·,-19%,-22%,8%
N#Cc1ccccc1NC(=O)Nc1ccc(Cl)cc1,1%,-109*,-2,?,-14%,-4%[38.3 µM]
CC(C)=NNc1nc(-c2ccc([N+](=O)[O-])cc2)cs1,·,·,·,-3%,·,2%
COc1ccc(S(=O)(=O)NCc2ccco2)cc1-c1nnc2c3ccccc3c(C)nn12,3%,15,13,-17%,5µM*,20%[38.3 µM]
CCOc1ccc(C(=O)Nc2ccc(-c3nc4cc(CC)ccc4o3)cc2)cc1,·,·,-5,·,·,·
S=c1[nH]ncn2c1cc1oc3ccccc3c12,·,·,·,?,·,1.1µM*
CCOC(=O)N1CCN(C(=O)c2cc3c(=O)n(C)c4ccccc4c3n2C)CC1,2%,29,3,2%,-5%,5%[38.3 µM]

# Screening data deposited in PubChem BioAssay by National Center for Advancing Translational Sciences (NCATS).
